According to PubChem BioAssay (NCATS):
Inconclusive results are not listed. Entries that show only a call come without a potency. Where a structure was tested more than once in an assay, its records may differ in their call. Active and inactive are the calls of the source. Calls come from the whole dose curve; as a rule, active = well fitted cell-killing curve with a large enough effect; inconclusive = small, poorly fitted or top-dose-only effect, or effect the other way; inactive = flat fitted curve, though single readings scatter.

What follows are compounds tested on C33A (assay: Primary qHTS to identify gynecologic anti-cancer compounds using libraries of approved drugs and bioactive compounds (AID 1345084; note: nearly all actives have a fitted effect of over 55% in size)). Conditions: Gynecologic cancer cell panel viability, ATPlite luminescence, 48 h; series mostly up to 57.5 µM.
Summary of the method: (§1)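 Cells, 1,000 per well, were allowed to settle for 16 h at 37 C before compound addition. Five concentrations were tested for 48 h, and viability was read by ATPlite luminescence after 15 min at room temperature.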
Potency is the fitted concentration of half-maximal effect.

Compound | Potency
OCc1c[nH]c2ccccc12 | 35.5 µM (active)
CC(=O)Oc1ccc(C2(c3ccc(OC(C)=O)cc3)Oc3ccccc3NC2=O)cc1 | inactive
NC(=O)C1(N2CCCCC2)CCN(CCCN2c3ccccc3CCc3ccc(Cl)cc32)CC1 | 25.1 µM (active)

The compounds below were run on CAOV3 in the same assay as above. Conditions: Gynecologic cancer cell panel viability, ATPlite luminescence, 48 h; series mostly up to 57.5 µM.
Summary of the method: as §1

Compound | Potency
CCC1=C[C@@H]2CN(C1)Cc1c([nH]c3ccccc13)[C@@](C(=O)OC)(c1cc3c(cc1OC)N(C)[C@H]1[C@@](O)(C(=O)OC)[C@H](OC(C)=O)[C@]4(CC)C=CCN5CC[C@]31[C@@H]54)C2 | 10 µM (active)
COc1c(C)c2c(c(O)c1C/C=C(\C)CCC(=O)OCCN1CCOCC1)C(=O)OC2 | inactive
CC1CC(=O)NN=C1c1ccc(NCC(C)(C)NCC(O)COc2cc(Cl)ccc2C#N)cc1 (configuration not stated) | inactive
O=S(=O)(O)c1ccc2nc(-c3ccccc3)[nH]c2c1 | inactive
C[C@H](CN1CCCC1)C(=O)c1ccc(C(F)(F)F)cc1 | inactive
COC(=O)c1cc(Cl)ccc1NS(=O)(=O)C(F)(F)F | 25.1 µM (active)
CCCCCCCCCCCCCCCCCCNC(=O)OC1CCN(C(=O)OC[C@H](COC(=O)N(Cc2cccc[n+]2CC)C(=O)c2ccccc2OC)OC)CC1 | 15.8 µM (active)
O=C(Nc1ccc(S(=O)(=O)N2CCOCC2)cc1)c1cc(Cl)ccc1NS(=O)(=O)c1ccc(Cl)s1 | inactive
CO[C@@H]1[C@@H](OC)[C@H](C)[C@@](O)(CC(=O)O)O[C@H]1[C@H](C)[C@H]1O[C@@]2(CC[C@@](C)([C@H]3CC[C@@](C)([C@@H]4O[C@@H]([C@H]5O[C@](C)(O)[C@H](C)C[C@@H]5C)C[C@@H]4OC4C[C@H](OC)[C@@H](OC)[C@H](C)O4)O3)O2)C[C@H](O)[C@H]1C (some centres not stated) | 14.1 µM (active)
CCCCCC(=O)O[C@]1(C(C)=O)CC[C@H]2[C@@H]3CCC4=CC(=O)CC[C@]4(C)[C@H]3CC[C@@]21C | inactive

Each compound was assayed on CASKI in the same assay as above. Conditions: Gynecologic cancer cell panel viability, ATPlite luminescence, 48 h; series mostly up to 57.5 µM.
Summary of the method: as §1

Compound | Potency
O=c1[nH]sc2cc(Cl)ccc12 | inactive
O=C(Nc1ccc(Cl)cc1)Nc1ccc(Cl)c(Cl)c1 | inactive
O=C1Nc2ccccc2C1(c1ccc(O)cc1)c1ccc(O)cc1 | inactive
O=C(O)CNC(=O)CNC(=O)CNC(=O)CSC(=O)c1ccccc1 | inactive
CN1CCC(Nc2ncc3ncnc(Nc4ccc(F)c(Cl)c4)c3n2)CC1 | inactive
CC1CC(=O)NN=C1c1ccc(NCC(C)(C)NCC(O)COc2cc(Cl)ccc2C#N)cc1 (configuration not stated) | inactive
O=S(=O)(O)c1ccc2nc(-c3ccccc3)[nH]c2c1 | inactive
C[C@H](CN1CCCC1)C(=O)c1ccc(C(F)(F)F)cc1 | inactive
COC(=O)c1cc(Cl)ccc1NS(=O)(=O)C(F)(F)F | inactive
CCCCCCCCCCCCCC[N+](C)(C)C | 3.16 µM (active)
CCCCCCCCCCCCCCCCCCNC(=O)OC1CCN(C(=O)OC[C@H](COC(=O)N(Cc2cccc[n+]2CC)C(=O)c2ccccc2OC)OC)CC1 | 15.8 µM (active)
CCN(CC)CCOc1ccc(/C(=C(\Cl)c2ccccc2)c2ccccc2)cc1 | inactive
Nc1ccc2c(c1)CN1C(=O)c3ccccc3C1=N2 | 6.31 µM (active)
O=C(Nc1ccc(S(=O)(=O)N2CCOCC2)cc1)c1cc(Cl)ccc1NS(=O)(=O)c1ccc(Cl)s1 | inactive
CCCCCC(=O)O[C@]1(C(C)=O)CC[C@H]2[C@@H]3CCC4=CC(=O)CC[C@]4(C)[C@H]3CC[C@@]21C | inactive

Each compound was assayed on Es-2 in the same assay as above. Conditions: Gynecologic cancer cell panel viability, ATPlite luminescence, 48 h; series mostly up to 57.5 µM.
Summary of the method: as §1

Compound | Potency
Cc1cc(OCCOCC[N+](C)(C)Cc2ccccc2)ccc1C(C)(C)CC(C)(C)C | inactive
O=C1Nc2ccccc2C1(c1ccc(O)cc1)c1ccc(O)cc1 | inactive
O=C(O)CNC(=O)CNC(=O)CNC(=O)CSC(=O)c1ccccc1 | inactive
Nc1c2ccccc2nc2ccccc12 | 14.1 µM (active)
CN1CCC(Nc2ncc3ncnc(Nc4ccc(F)c(Cl)c4)c3n2)CC1 | inactive
CC1CC(=O)NN=C1c1ccc(NCC(C)(C)NCC(O)COc2cc(Cl)ccc2C#N)cc1 (configuration not stated) | inactive
O=S(=O)(O)c1ccc2nc(-c3ccccc3)[nH]c2c1 | inactive
C[C@H](CN1CCCC1)C(=O)c1ccc(C(F)(F)F)cc1 | inactive
CC(C(O)c1ccccc1)N(C)CCOC(c1ccccc1)c1ccccc1 (configuration not stated) | inactive
CC(NCCC(c1ccccc1)c1ccccc1)c1ccccc1 (configuration not stated) | inactive
Oc1ccc(CCNCCCCCCNCCc2ccccc2)cc1O | inactive
CCCCCCCCCCCCCC[N+](C)(C)C | 14.1 µM (active)
Nc1ccc2c(c1)CN1C(=O)c3ccccc3C1=N2 | 10 µM (active)
CCOC(=O)C1=C(C)NC(C)=C(C(=O)OCC)C1c1ccccc1/C=C/C(=O)OC(C)(C)C | inactive
O=C(Nc1ccc(S(=O)(=O)N2CCOCC2)cc1)c1cc(Cl)ccc1NS(=O)(=O)c1ccc(Cl)s1 | inactive
OC1(c2ccc(Cl)c(C(F)(F)F)c2)CCN(CCCC(c2ccc(F)cc2)c2ccc(F)cc2)CC1 | 25.1 µM (active) and inactive
CO[C@@H]1[C@@H](OC)[C@H](C)[C@@](O)(CC(=O)O)O[C@H]1[C@H](C)[C@H]1O[C@@]2(CC[C@@](C)([C@H]3CC[C@@](C)([C@@H]4O[C@@H]([C@H]5O[C@](C)(O)[C@H](C)C[C@@H]5C)C[C@@H]4OC4C[C@H](OC)[C@@H](OC)[C@H](C)O4)O3)O2)C[C@H](O)[C@H]1C (some centres not stated) | 10 µM (active)
Nc1cccc2c(N)cccc12 | inactive
CCCCCC(=O)O[C@]1(C(C)=O)CC[C@H]2[C@@H]3CCC4=CC(=O)CC[C@]4(C)[C@H]3CC[C@@]21C | inactive
